We go through 21 molecules from the antibiotic and cytotoxicity screens of Wong et al. (2023).

Each structure is given as a SMILES string. Hit rate of the full screen: of about 39,000 compounds, about 3,300 (8.5%) were called active. The sample holds actives, similar compounds and a random draw of the others, so the mix is not that of the screen.

The assay deals with HepG2. Put plainly: cytotoxicity call (relative viability < 0.9). The settings on record: 10 µM.
In the case of `CC(C)CC#Cc1ccc2c(c1)O[C@H](CN(C)C(=O)c1ccccn1)[C@@H](C)CN([C@@H](C)CO)S2(=O)=O`, the cytotoxicity call was “inactive”.
Take `CO[C@@]12[C@H](COC(N)=O)C3=C(C(=O)C(C)=C(N)C3=O)N1C[C@@H]1N[C@@H]12`: the cytotoxicity call is “inactive”.
Next, `O=C(C[C@H]1CC[C@@H]2[C@H](COC[C@H](O)CN2S(=O)(=O)c2ccccc2Cl)O1)NCc1ccccc1Cl`: “inactive”; `C[C@H](CO)N1C[C@H](C)[C@@H](CN(C)C(=O)c2ccccc2)OCCCC[C@H](C)Oc2ccc(NC(=O)CCC(F)(F)F)cc2C1=O`: “inactive”; `Cc1noc(C)c1NC(=O)Nc1ccc2c(c1)CC(=O)N([C@@H](C)CO)C[C@H](C)[C@@H](CN(C)Cc1ccc(C(=O)Nc3ccccc3N)cc1)O2`: “inactive”.
For the molecule `C[C@@H]1CCCCO[C@H](CN(C)S(=O)(=O)c2ccc(Cl)cc2)[C@@H](C)CN([C@@H](C)CO)C(=O)c2cc(NC(=O)Cc3ccccc3)ccc2O1`, the cytotoxicity call was “inactive”.
In the case of `C[C@@H]1CCCCO[C@@H](CN(C)C(=O)NC2CCCCC2)[C@H](C)CN([C@@H](C)CO)C(=O)c2cc(NS(=O)(=O)c3ccccc3)ccc2O1`, the cytotoxicity call is “active”.
Take `CC1(C)[C@@H](O[C@H]2O[C@H](C(=O)O)[C@@H](O)[C@H](O)[C@H]2O[C@@H]2O[C@H](C(=O)O)[C@@H](O)[C@H](O)[C@H]2O)CC[C@]2(C)[C@H]3C(=O)C=C4[C@@H]5C[C@@](C)(C(=O)O)CC[C@]5(C)CC[C@@]4(C)[C@]3(C)CC[C@@H]12`: the cytotoxicity call is “inactive”.
As to `C[C@H]1CCCCO[C@H](CN(C)S(=O)(=O)c2cccs2)[C@@H](C)CN([C@@H](C)CO)C(=O)c2cc(NC(=O)Nc3ccc(C(F)(F)F)cc3)ccc2O1`, the cytotoxicity call was “inactive”.
Consider `O=C(C[C@H]1C[C@@H]2c3cc(NC(=O)NC4CCCC4)ccc3O[C@@H]2[C@@H](CO)O1)NCc1ccc(Oc2ccccc2)cc1`, for which the cytotoxicity call was “inactive”.
For the molecule `C[C@H](CO)N1C[C@H](C)[C@@H](CN(C)S(=O)(=O)c2ccc(F)cc2)Oc2c(NS(=O)(=O)c3ccccc3)cccc2C1=O`, the cytotoxicity call was “inactive”.
For the molecule `N[C@@H](Cn1ccc(=O)c(O)c1)C(=O)O`, the cytotoxicity call is “inactive”.
On to `COCC(=O)N1C[C@H](C)[C@@H](OC)CN(C)C(=O)c2ccc(NC(=O)c3ccc(OC)cc3)cc2OC[C@H]1C`, for which the cytotoxicity call was “inactive”.
In the case of `C[C@@H]1CCCCO[C@@H](CN(C)S(=O)(=O)c2cccs2)[C@@H](C)CN([C@H](C)CO)C(=O)c2cc(NC(=O)Nc3ccc(C(F)(F)F)cc3)ccc2O1` it was “inactive”; in that of `COc1ccc2c3c([nH]c2c1)[C@@H](CO)N(C[C@]13CCN(CC1)C(=O)Nc1ccccc1)C(=O)Nc1ccc(cc1)F`, “inactive”; in that of `Cc1noc(C)c1NC(=O)N(C)C[C@H]1Oc2ccc(NS(C)(=O)=O)cc2CC(=O)N([C@@H](C)CO)C[C@@H]1C`, “inactive”.
Next, `C[C@@H]1CN([C@@H](C)CO)C(=O)c2cc(NC(=O)CCN3CCOCC3)ccc2O[C@H]1CN(C)CC1CCCCC1`: “inactive”; `O=C(NCCN1CCOCC1)[C@@H]1c2ccccc2C(=O)N(C2Cc3ccccc3C2)[C@H]1c1ccc(CO)cc1`: “inactive”; `C[C@@H]1CN([C@H](C)CO)C(=O)c2cc(NC(=O)C3CC3)ccc2O[C@@H]1CN(C)C(=O)Nc1ccc2c(c1)OCO2`: “inactive”.
With `COc1ccc(S(=O)(=O)N(C)C[C@H]2OCCCC[C@H](C)Oc3ccc(NC(=O)Nc4ccc(C(F)(F)F)cc4)cc3C(=O)N([C@H](C)CO)C[C@H]2C)cc1`, the cytotoxicity call was “inactive”.
In the case of `CC1OC(OC2C(Oc3cc(O)c4c(=O)cc(-c5ccc(O)cc5)oc4c3)OC(CO)C(O)C2O)C(O)C(O)C1O` (stereo unspecified) it was “inactive”.
